Experimental data taken from PubChem BioAssay AID1159580 (chemical genetic matrix, 2015).
The whole screen tested about 5,500 compounds, of which about 2,000 (36%) were called active. Roughly 18% stayed inconclusive and do not appear here. Cut-off read from the data, not from the text of the source: active = normalized growth mostly below about 0.91 (no sharp cut-off); inconclusive = no clear call, values can overlap the other calls; inactive = mostly above about 0.92. This is one part of the list.

Assay: chemical genetic growth profiling, strain panel (AID 1159580);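 note: tested at 20 µM; growth read once vehicle control cultures reached saturation at 30 °C; 1 = growth at the plate median or of vehicle wells; lower values mean less growth of the strain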
Details: S. cerevisiae deletion strains, growth OD
[1] = locus YAL013W, strain DEP1, stronger effect = lower value
[2] = locus YDR150W, strain NUM1, stronger effect = lower value
[3] = locus YHR030C, strain SLT2, stronger effect = lower value
[4] = locus YJL095W, strain BCK1, stronger effect = lower value
[5] = locus YMR307W, strain GAS1, stronger effect = lower value
[6] = locus YPL241C, strain CIN2, stronger effect = lower value
[7] = locus YAL040C, strain CLN3, stronger effect = lower value
[8] = locus YCL061C, strain MRC1 (second series), stronger effect = lower value
[9] = locus YDR363W, strain ESC2, stronger effect = lower value
[10] = locus YER002W, strain NOP16, stronger effect = lower value
[11] = locus YHR079C, strain IRE1, stronger effect = lower value
[12] = locus YJR066W, strain TOR1, stronger effect = lower value
[13] = locus YJR075W, strain HOC1, stronger effect = lower value
[14] = locus YLR113W, strain HOG1, stronger effect = lower value
[15] = locus YMR263W, strain SAP30, stronger effect = lower value
[16] = locus YNL175C, strain NOP13, stronger effect = lower value
[17] = locus YNL183C, strain NPR1, stronger effect = lower value
[18] = locus YNL197C, strain WHI3, stronger effect = lower value
[19] = locus YNL224C, strain SQS1, stronger effect = lower value
[20] = locus YOR083W, strain WHI5 (second series), stronger effect = lower value
[21] = locus YOR231W, strain MKK1, stronger effect = lower value
[22] = locus YPL256C, strain CLN2, stronger effect = lower value
[23] = locus YGR229C, strain SMI1, stronger effect = lower value

Measured: normalized growth

Cc1c(O)c(C(=O)CC(C)C)c2oc3c(C(=O)CC(C)C)c(O)c(C)c(O)c3c2c1O
inactive: [1] 1.01 | locus YBR021W, strain FUR4, stronger effect = lower value 0.943 | locus YBR229C, strain ROT2, stronger effect = lower value 0.993 | locus YCL029C, strain bik1, stronger effect = lower value 1.01 | locus YDL035C, strain GPR1, stronger effect = lower value 0.994 | locus YDL074C, strain BRE1, stronger effect = lower value 0.978 | locus YDL101C, strain DUN1, stronger effect = lower value 1 | locus YDL134C, strain PPH21, stronger effect = lower value 0.991 | locus YDL185W, strain tfp1, stronger effect = lower value 1 | locus YDL192W, strain arf1, stronger effect = lower value 0.987 | locus YDR101C, strain arx1, stronger effect = lower value 0.972 | [2] 1.01 | locus YDR162C, strain NBP2, stronger effect = lower value 1 | locus YDR318W, strain mcm21, stronger effect = lower value 0.997 | locus YDR388W, stronger effect = lower value 0.985 | locus YDR502C, strain sam2, stronger effect = lower value 0.978 | locus YEL061C, strain CIN8, stronger effect = lower value 1.01 | locus YER110C, stronger effect = lower value 0.995 | locus YER155C, strain BEM2, stronger effect = lower value 0.995 | locus YER167W, strain BCK2, stronger effect = lower value 0.996 | locus YGL078C, strain dbp3, stronger effect = lower value 0.985 | locus YGL086W, strain mad1, stronger effect = lower value 0.989 | locus YGL248W, strain PDE1, stronger effect = lower value 0.994 | locus YGR135W, strain pre9, stronger effect = lower value 0.996 | locus YGR252W, strain gcn5, stronger effect = lower value 0.918 | [3] 1 | locus YHR079C, strain IRE1 (second series), stronger effect = lower value 0.987 | locus YHR094C, strain hxt1, stronger effect = lower value 0.986 | locus YHR129C, strain ARP1, stronger effect = lower value 1 | locus YHR200W, strain rpn10, stronger effect = lower value 0.983 | locus YIL066C, strain RNR3, stronger effect = lower value 1 | locus YIL073C, strain SPO22, stronger effect = lower value 0.983 | locus YIL125W, strain kgd1, stronger effect = lower value 0.995 | locus YIR030C, strain dcg1, stronger effect = lower value 0.993 | [4] 0.994 | locus YJL134W, strain LCB3, stronger effect = lower value 1 | locus YJL168C, strain set2, stronger effect = lower value 0.994 | locus YJL187C, strain SWE1 (second series), stronger effect = lower value 1 | locus YJR043C, strain POL32, stronger effect = lower value 0.958 | locus YKL009W, strain mrt4, stronger effect = lower value 0.977 | locus YKL068W, stronger effect = lower value 1 | locus YKL085W, strain MDH1 (second series), stronger effect = lower value 1.01 | locus YKL085W, strain MDH1, stronger effect = lower value 1.01 | locus YKL190W, strain CNB1, stronger effect = lower value 1 | locus YKR001C, strain vps1, stronger effect = lower value 0.935 | locus YLR039C, strain RIC1, stronger effect = lower value 0.787 | locus YLR058C, strain SHM2, stronger effect = lower value 1 | locus YLR102C, strain apc9, stronger effect = lower value 0.982 | locus YLR262C, strain YPT6, stronger effect = lower value 0.811 | locus YLR268W, strain sec22, stronger effect = lower value 0.985 | locus YLR330W, strain CHS5, stronger effect = lower value 1 | locus YLR342W, strain FKS1 (second series), stronger effect = lower value 0.978 | locus YLR371W, strain rom2, stronger effect = lower value 0.999 | locus YLR418C, strain cdc73, stronger effect = lower value 0.92 | locus YML016C, strain PPZ1, stronger effect = lower value 1.01 | locus YML032C, strain rad52, stronger effect = lower value 0.999 | locus YML124C, strain tub3, stronger effect = lower value 0.99 | locus YMR078C, strain ctf18, stronger effect = lower value 1 | locus YMR223W, strain ubp8, stronger effect = lower value 0.996 | [5] 0.827 | locus YNL067W, strain RPL9B, stronger effect = lower value 1.01 | locus YNL233W, strain BNI4, stronger effect = lower value 0.968 | locus YNL250W, strain rad50, stronger effect = lower value 1.01 | locus YNL271C, strain bni1, stronger effect = lower value 1 | locus YNL298W, strain CLA4, stronger effect = lower value 1 | locus YNL307C, strain MCK1, stronger effect = lower value 0.994 | locus YNR052C, strain pop2, stronger effect = lower value 1.01 | locus YOL006C, strain TOP1, stronger effect = lower value 0.977 | locus YOL012C, strain htz1 0.768 | locus YOL147C, strain pex11, stronger effect = lower value 0.987 | locus YOR061W, strain CKA2, stronger effect = lower value 1 | locus YOR069W, strain VPS5, stronger effect = lower value 1.01 | locus YOR136W, strain idh2, stronger effect = lower value 0.99 | locus YOR144C, strain elg1, stronger effect = lower value 0.996 | locus YOR184W, strain ser1, stronger effect = lower value 0.974 | locus YOR316C, strain cot1, stronger effect = lower value 0.986 | [6] 1 | locus YPR119W, strain clb2, stronger effect = lower value 0.989 | locus YPR141C, strain kar3, stronger effect = lower value 0.991 | locus YPR163C, strain tif3, stronger effect = lower value 0.99 | locus YPR167C, strain met16, stronger effect = lower value 1 | strain wtn01, stronger effect = lower value 0.975

Nc1nc2ccc(OC(F)(F)F)cc2s1
inactive: [1] 0.937 | [7] 0.985 | [8] 0.979 | [2] 0.954 | [9] 0.943 | [10] 0.979 | [3] 1.02 | [11] 1.02 | [4] 0.961 | [12] 0.956 | [13] 0.918 | [14] 0.94 | [15] 0.988 | [16] 0.975 | [17] 0.944 | [18] 0.988 | [19] 0.979 | [20] 0.938 | [21] 0.999 | [22] 1.02
active: [5] 0.856 | locus YPL055C, strain LGE1, stronger effect = lower value 0.829

CN(C)CCCOc1nn(Cc2ccccc2)c2ccccc12
inactive: [3] 0.972 | [11] 0.968 | [4] 0.979 | [12] 0.954 | [14] 0.956 | [17] 0.922 | [21] 0.967 | [22] 0.991

O=C(O)c1nn(Cc2ccc(Cl)cc2Cl)c2ccccc12
inactive: [1] 1 | [7] 1.05 | [8] 0.99 | [2] 1.02 | [9] 0.972 | [10] 0.956 | [23] 1.03 | [13] 1.02 | [15] 1 | locus YNL128W, strain TEP1, stronger effect = lower value 0.969 | locus YNL153C, strain GIM3, stronger effect = lower value 1.02 | [16] 0.935 | [18] 0.964 | [19] 0.996 | locus YNL322C, strain KRE1, stronger effect = lower value 0.998 | [20] 0.994

OCc1ccc(-c2nn(Cc3ccccc3)c3ccccc23)o1
active: [23] 0.841
inactive: [1] 0.925 | [7] 1.06 | [8] 1 | [2] 1.02 | [9] 1.01 | [10] 0.988 | locus YGR078C, strain PAC10, stronger effect = lower value 0.986 | [15] 0.991 | [16] 0.977 | [18] 0.972 | [19] 0.981 | [20] 0.95 | [6] 1.02
